Source: PubChem BioAssay (NCATS)
“And” between values parts separate entries of the source, which are not always exact repeats. Equal values may be shown once. Inconclusive results are not listed. Unmarked numbers belong to inactive results. The source made the active and inactive calls. Calls follow the shape of the dose curve; as a rule, active = well fitted activation curve with a large enough effect; inconclusive = small, poorly fitted or top-dose-only effect; inactive = no such curve, though single readings can be large or run the other way.
Potency is read from the fitted curve at half-maximal effect.

Each compound was assayed against Cellular tumor antigen p53 (Homo sapiens) (UniProt P04637) (assay: Primary qHTS for small molecule compounds that upregulate eGFP-tagged delta133p53alpha (in N-terminal) cells. (AID 2060322; also: nearly all actives have a fitted effect of over 75% in size;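 as to activation: cells pre-induced with doxycycline then dosed without doxycycline; series mostly up to about 56 µM; 0% = DMSO vehicle and 100% = reference activator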)). Details: NCI-H358 eGFP-delta133p53alpha fluorescence, 24 h; activation: active compounds read high.
Chain of Cellular tumor antigen p53 (Homo sapiens) (P04637 whole entry, looked up): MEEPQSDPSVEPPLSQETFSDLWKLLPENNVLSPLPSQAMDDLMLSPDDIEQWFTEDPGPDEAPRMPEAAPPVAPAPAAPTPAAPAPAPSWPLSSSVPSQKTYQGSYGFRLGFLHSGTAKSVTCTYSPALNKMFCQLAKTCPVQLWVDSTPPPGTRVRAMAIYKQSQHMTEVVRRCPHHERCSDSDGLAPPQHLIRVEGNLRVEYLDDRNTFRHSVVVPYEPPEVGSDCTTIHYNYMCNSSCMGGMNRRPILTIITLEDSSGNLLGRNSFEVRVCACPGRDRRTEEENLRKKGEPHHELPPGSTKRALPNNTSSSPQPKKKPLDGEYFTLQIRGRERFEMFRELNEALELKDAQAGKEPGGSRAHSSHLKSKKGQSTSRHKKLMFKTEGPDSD
From the text: Assay Development and Screening Technology
National Center for Advancing Translational Sciences (NCATS),
National Institute of Health (NIH), Rockville, Maryland
Cellular senescence (CS) is one of the hallmarks of aging and age-related diseases. Senescent cells are characterized by an irreversible growth arrest, an increase in senescence-associated beta-galactosidase (SA-beta-gal) activity and p16INK4a expression, an activation of the DNA damage response pathways, and the emergence of a senescence-associated secretory phenotype (SASP).
Delta133p53alpha, a human/primate-specific p53 protein isoform, delays or inhibits the induction of CS and SASP in various types of human cells, including progeria-derived fibroblasts, primary normal astrocytes, and CD8+ T lymphocytes. Induction of delta133p53alpha with small molecule compounds may provide therapeutic opportunities for inhibition of senescence/SASP-associated pathologies in progeria syndromes, astrocyte-mediated neuroprotection in neurodegenerative diseases, and possibly prevention and treatment of a wider range of senescence- and aging-associated diseases.
Here we report the development and validation of a cell-based quantitative high throughput screening (qHTS) assay in 1,536-well format. This qHTS assay uses the NCI-H358 cell line with doxycycline-inducible expression of enhanced green fluorescent protein (eGFP)-tagged delta133p53alpha, which allows efficient and highly quantitative measurement of the protein levels.
PROTOCOL TABLE (as described by Inglese J, Shamu CE and Guy RK. 2007)
SEQUENCE No. (e.g., 1, 2, 3, etc.); […] (e.g., Cells, Incubation, Reagent, etc.); VALUE; DESCRIPTION.
1; Cells; 4uL; 800 doxycycline treated cells / well in doxycycline-free media, 1536-well black, clear-bottom low base Aurora microplates.
2; Compounds; 23 nL; Kalypsis pin tool (Wako) equipped with 1536-well pin heads, 5-azacytidine positive control.
3; Incubation; 24 hr; 37C, 5% CO2; 95% relative humidity.
4; Aspiration; 1x; BioTek EL406 washer dispenser (Agilent).
5; Fixing; 3.5% paraformaldehyde, BioTek EL406 washer dispenser (Agilent).
6; Washing; 1x PBS; BioTek EL406 washer dispenser (Agilent).
7; Nuclei staining; 1:1000 dilution of Hoechst 33342 (Thermofisher), BioTek EL406 washer dispenser (Agilent).
8; Incubation; 20 min; in the dark at room temperature.
9; Washing; 2x, 1x PBS (ThermoFisher), BioTek EL406 washer dispenser (Agilent).
10; Reagent; 10 uL; 1x PBS per well, sealed with clear adhesive tape.
NOTES (numbers refer to sequence numbers above).
1. NCI-H358 cells expressing eGFP-tagged delta133p53alpha were grown in T75 culture flasks and treated with doxycycline for 24h, at 10 ng/ml for eGFP-D133p53a cells (N-terminal cell) and 100 ng/ml for D133p53a-eGFP cells (C-terminal cells). Cells were trypsinized, counted using a Counted 3 Automated Cell Counter (Thermo Fisher), and diluted to a concentration of 200,000 cells/ml. A Multidrop Combi Reagent Dispenser (ThermoFisher) was used to dispense 800 cells/well in […] of doxycycline-free media, into 1536-well black/clear bottom low base plates (AuroraMicroplates).
2. After plating cells, 23 nl of compound library, DMSO vehicle control or positive control (5-azacytidine) were transferred by Pin Tool (Wako). The plate map layout was the same for each plate: (column 1) non-doxycycline treated cells + DMSO vehicle control; (column 2) doxycycline treated cells + DMSO vehicle control baseline; (column 3) doxycycline treated cells + positive control 57.5 uM final concentration 5-azacytidine; (column 4) doxycycline treated cells + serial dilution of 5-azacytidine, 16-point 1:2 titration spanning 1.8 nM to […] final concentration; (columns 5-48) doxycycline treated cells + titration of library compounds.
3. Cells were incubated at 37 °C, 5 % CO2, 95% RH with breathable metal lid for 24h.
4-10. […] After two washes, 10 ul of 1X PBS (Thermo Fisher) was dispensed to each well. Clear adhesive plate seals (VWR) were applied and plates stored at 4 °C.
11. […]
`CC(C)(C[C@@](O)(Cc1cc2ccncc2[nH]1)C(F)(F)F)c1cc(F)ccc1O` was tested, and the activation was 13.4%. For `CCOC(=O)N1CCC(=C2c3ccc(Cl)cc3CCc3cccnc32)CC1`, the activation was 20.9% and 5.49%. For `C[C@@H](CN(C)C)CN1c2ccccc2Sc2ccccc21`, the activation was -15.1%. In the case of `C[C@@H]1O[C@@H](O[C@@H]2[C@@H](O)[C@@H](O)[C@H](O[C@@H]3[C@@H](O)[C@@H](O[C@]4(CO)O[C@H](CO)[C@@H](O)[C@@H]4OC(=O)/C=C/c4ccc(O)cc4)O[C@H](CO)[C@H]3OC(=O)/C=C/c3ccc(O)cc3)O[C@H]2C)[C@H](O)[C@H](O)[C@H]1O`, the activation was 3.82%. With `O=C(O)c1ccc2cc(-c3ccc(O)c(C45CC6CC(CC(C6)C4)C5)c3)ccc2c1` the activation was -20.4%. `c1ccc(-c2ccc(CNc3nc(-c4ccccn4)nnc3-c3ccccc3)cc2)cc1` was tested, and the activation was -11.7%. With `CC1=C2CC(=O)C(C)CC/C=C(\C)CC2OC1=O` (stereo not given) the activation was 8.93%. Work on `C=C1C2(C)CC3C4(C)C=CC(=O)OC(C)(C)C4CCC3(C)C1(C(=O)OC)C(=O)C(C)(O)C2=O` (stereo not given) yielded an activation of -21.4%. In the case of `C=CC1(C)CC(OC(=O)/C(C)=C\COC(C)=O)C(C(=C)C(=O)O)C(O)C1C(=C)CO` (stereo not given), the activation was 0%. Work on `O=C(N[C@@H]1CCCc2c1cnn2-c1ccc(F)cc1F)c1ccccn1` yielded an activation of 12.3%. With `CC(C)(C)NCC(O)COc1cccc2[nH]c(=O)[nH]c12` (stereo not given) the activation was -2.8%. With `Cc1cnc(Nc2ccc(OCCN3CCCC3)cc2)nc1Nc1cccc(S(=O)(=O)NC(C)(C)C)c1` the activation was 27.2% and -7.14% and 27.9%. Compound `CC(C)C1(O[C@@H]2O[C@H](CO)[C@@H](O)[C@H](O)[C@H]2O)CC=C(CO)CC1` (stereo not given in full) has an activation of 17.9%. In the case of `NC(C(=O)N[C@@H]1C(=O)N2C(C(=O)O)=C(Cl)CS[C@H]12)c1ccccc1` (stereo not given in full), the activation was 6.44%. `C=C1CC2C(C)(CCC(=O)O)C(C(C)(C)O)CCC2(C)C2(C(=O)OC)C(=O)C(C)(O)C(=O)C12C` (stereo not given) was tested, and the activation was -21.4%. `C=C[C@H]1[C@H](O[C@@H]2O[C@H](CO)[C@@H](O)[C@H](O)[C@H]2O)OC=C(C(=O)OC)[C@H]1C[C@@H]1c2cc(O)c(O)cc2CCN1C(C)=O` was tested, and the activation was -6.11%. `C[C@H]1C[C@H](O)c2ccsc2S1(=O)=O` was tested, and the activation was -26.6%. `Nc1ccc(S(=O)(=O)Nc2ccccn2)cc1` was tested, and the activation was -36.8% and 13.3%. `C[C@H](NC(=O)CCc1nc2ccccc2c(=O)[nH]1)c1ccccc1` was tested, and the activation was 1%. With `Brc1c(NC2=NCCN2)ccc2nccnc12` the activation was -0.565% and -20%. `CCN(CC)CCCCNc1ncc2c(n1)N(C)C(=O)N(c1c(Cl)c(OC)cc(OC)c1Cl)C2` was tested, and the activation was -7.31%. Compound `C/C=C(\C)C(=O)O[C@@H]1CC2[C@@H](CC=C3C[C@@H](O[C@H]4C[C@H](OC)[C@H](O[C@H]5C[C@H](OC)[C@H](O[C@@H]6O[C@H](C)[C@@H](O[C@H]7C[C@H](OC)[C@H](O[C@@H]8O[C@H](CO)[C@@H](O)[C@H](O)[C@H]8O)[C@@H](C)O7)[C@H](OC)[C@H]6O)[C@@H](C)O5)[C@@H](C)O4)CC[C@@]32C)[C@@]2(O)CC[C@H](C(C)=O)[C@@]12C` (stereo not given in full) has an activation of 9.92%. `CCOc1ccc(Cc2cc([C@@H]3O[C@H](CO)[C@@H](O)[C@H](O)[C@@H]3O)ccc2Cl)cc1` was tested, and the activation was -1.71%. Compound `c1ccc(N2CCN(CCc3nn[nH]n3)CC2)cc1` has an activation of -1.43%. For `N#Cc1c(NC(=O)c2cccc3ccccc23)sc2c1CCCC2`, the Potency was 13.7 µM (active). Compound `CC12CC34C=CC(=O)C(C)(CCC(=O)O)C3C(CC1C4)O2` (stereo not given) has an activation of 23.7%. For `CNC(=O)c1ccc(Nc2ncc(C(F)(F)F)c(NCc3nccnc3N(C)S(C)(=O)=O)n2)cc1`, the Potency was 12 µM (active). Compound `CC(=O)OCC1=C[C@@H]2OC(=O)C3=CO[C@@H](O[C@@H]4O[C@H](CO)[C@@H](O)[C@H](O)[C@H]4O)[C@H]1[C@@H]32` has an activation of -16.8%. `C[C@@H]1CCC[C@H](C)N1` showed an activation of 8.37%. Work on `O=C(O)[C@H](Cc1ccc(Nc2nccc3ccncc23)cc1)NC1=C(Br)C(=O)C12CCCCC2` yielded an activation of -6.21%. In the case of `CC(=O)NC[C@H]1CN(c2ccc(N3CCOCC3)c(F)c2)C(=O)O1`, the activation was 20.9% and -21.5% and 0.955%. In the case of `C[C@@]12C(=O)OC(=O)[C@@]1(C)C1CCC2O1`, the Potency was 9.68 µM (active). `C/C=C1/CC2C(=O)Nc3cc(O)c(OC)cc3C(=O)N2C1` (stereo not given) gave an activation of -3.57%. `CC(C)C(=O)SCCCCCCC(=O)Nc1nc(-c2ccccc2)cs1` gave an activation of 49.2%. `CC(=O)C1=C(O)C=C2Oc3c(C(C)=O)c(O)c(C)c(O)c3[C@]2(C)C1=O` showed an activation of -2.68%. For `O=C(CN1C(=O)C2(CCCC2)NC[C@H]1c1cc(F)cc(F)c1)Nc1ccc2c(c1)C[C@@]1(C2)C(=O)Nc2ncccc21`, the activation was 22.6%. With `COC(=O)C1(C)CCC2(C(=O)O)CCC3(C)C(=CCC4C5(C)CC(O)C(OC6OCC(O)C(O)C6O)C(C)(CO)C5CCC43C)C2C1` (stereo not given) the activation was -6.11%. Work on `O=C(O)[C@H]1O[C@H](Oc2cc3oc(-c4ccccc4)cc(=O)c3c(O)c2O)[C@H](O)[C@@H](O)[C@H]1O` yielded an activation of 28.4%. In the case of `CCCC(=O)OCOC(=O)C1=C(C)NC(C)=C(C(=O)OC)C1c1cccc(Cl)c1Cl` (stereo not given), the activation was -26.6%. `Cc1cccc(N(C)C(=S)Oc2ccc3c(c2)CCC3)c1` gave an activation of -3%.
